Only some compounds are listed: those with a hit (about 12% of all), similar ones and a draw of the others.
SARS PLpro yeast – SARS-CoV PLP inhibition in yeast. 330,000 compounds, 0.19% hits. AID 485353. Potency, µM (doses to about 32.9 µM), for inactives: at the highest dose activity, positive = growth rescue, most hits filed as activators. S. cerevisiae expressing SARS-CoV PLpro, growth rescue; calls by dose curve; note: 0% is about no effect; nearly all actives have a fitted effect of over 55% in size
Pf growth 48h – inhibits P. falciparum growth in the first generation, 48 h; Potency, µM (highest dose often 28.7 µM), without a hit: at the top dose activity change, negative = inhibition, actives largely listed as inhibitors; P. falciparum luciferase growth in erythrocytes, 48 h; 310,000 compounds, 5.9% hits; note: % is set by controls: 0 for no effect and ±100 for the full control effect
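Erythrocytes infected with P. falciparum carrying an integrated firefly luciferase reporter (2% hematocrit, 0.1% parasitemia final) were exposed to compounds in RPMI 1640 with 0.5% Albumax at 37 C, 5% CO2. Growth inhibition was scored as reduced luminescence.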
AMA1-RON2 inh – AMA1-RON2 (P. falciparum) interaction inhibition; AlphaScreen AMA1-biotinylated RON2 peptide binding; Potency, µM (titrated, usually from 58.2 µM), without a hit: top-dose activity change, negative = inhibition, hits mostly inhibitors; 360,000 compounds, 0.2% hits; AID 720542;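 note: 0% = vehicle wells and -100% = peptide control; nearly all actives have a fitted effect of over 45% in size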
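AMA1 (3D7) with his tag at 25 nM final met compounds first, then biotinylated RON2 peptide at 25 nM; detection used donor plus acceptor beads, 10 µg/mL apiece, read by AlphaScreen after 30 min at room temperature.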
NS1 function inh – blocks influenza NS1 protein function | Potency, µM (top dose mostly 46.1 µM), for inactives: top-dose activity, positive = more growth | 270,000 compounds, 0.4% hits; calls by dose curve; note: actives are rising curves; nearly all actives have a fitted effect of over 50% in size
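In this qHTS, NS1 from influenza A is expressed in budding yeast, where it slows growth. Cells are switched from glucose to 2% galactose medium (pH 6.0, -URA), treated with compound, and growth recovery is read at OD600.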
HCV inh – blocks hepatitis C virus; Huh7.5.1 HCVcc-Cre infection, luciferase reporter, 44 h; Potency, µM (top dose mostly 41.8 µM), for inactives: at the highest dose activity change, negative = inhibition, usual class: inhibitors; 340,000 compounds, 3.4% hits; AID 651820; note: % is set by controls: 0 for no effect and ±100 for the full control effect
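Infectious HCV cell culture screen: compound-treated cells (1,000/well, pre-plated 4 h) are infected with HCVcc-Cre at roughly 0.5 moi and grown 44 h. Infection is quantified by luciferase signal after 15 min substrate incubation at room temperature.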
Pf growth 96h – P. falciparum growth inhibition at 96 hours; P. falciparum luciferase reporter growth, 96 h; Potency, µM (doses to about 28.7 µM), inactives show at the top dose activity change, negative = inhibition, actives largely listed as inhibitors; 320,000 compounds, 6.9% hits; AID 504834; note: % is set by controls: 0 for no effect and ±100 for the full control effect
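P. falciparum expressing integrated firefly luciferase grown in erythrocytes (2% hematocrit, 0.05% parasitemia final) with compounds for 96 hours at 37 C, 5% CO2. Growth inhibition read as loss of luminescence after adding luciferase detection reagent.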
The depositor's hits bear a star; i = inactive; ? = inconclusive; . = no result shown; [ ] = remark or other dose. Unless noted, calls come from the whole dose curve; as a rule, active = well fitted curve in the direction sought with a large enough effect; inconclusive = small, poorly fitted or top-dose-only effect, or another doubt; inactive = no such curve, though single readings can be large; an effect the other way counts as inactive or inconclusive. Potency is the fitted concentration of half-maximal effect.

SMILES	SARS PLpro yeast	Pf growth 48h	AMA1-RON2 inh	NS1 function inh	HCV inh	Pf growth 96h
CC(OC(=O)c1cccc(S(=O)(=O)N(C)C)c1)C(=O)NCC(=O)Nc1ccc(F)c(F)c1F (stereo not given)	.	.	26%[11.6 µM]	.	25%	.
Cc1ccc(N2CCN(C(=O)C3CCCN(c4ncnc5c4nc4n5CCCCC4)C3)CC2)c(C)c1 (stereo not given)	-1%	?	11%	4%	12%	15µM*
CCOC(=O)N1CCN(C2=C(NS(=O)(=O)c3ccc(NC(C)=O)cc3)C(=O)c3ccccc3C2=O)CC1	2%	?	-26%	6%	-29%	9.3µM*
COc1cccc2[nH]c(C(=O)NCc3ccccc3)cc12	-1%	.	-2%	4%	?	-15%
CC(C(=O)Nc1nc2ccccc2s1)n1cc([N+](=O)[O-])cn1 (stereo not given)	5%	21%	19%	.	-4%	?
CCC(c1nc2ccccc2[nH]1)N(CCCn1ccnc1)C(=O)c1ccc(C(F)(F)F)cc1 (stereo not given)	.	.	12%	.	.	.
CC(C)CC(c1nnnn1C1CCCC1)N1CCN(C(=O)c2ccco2)CC1 (stereo not given)	0%	-25%	-3%	-3%	?	9.3µM*
COCC(=O)Nc1cc(C)cn(Cc2ccccc2Cl)c1=O	2%	0%	-1%	-15%	-8%	0.083µM*
CC(=O)c1ccc(NC(=O)Cc2ccsc2)cc1	0%	73%	2%	-17%	-3%	206%
O=c1nc(N2CCOCC2)nc(N/N=C/c2ccc3c(c2)OCO3)[nH]1	2%	1%	28%	2%	9%	12µM*
O=C(OCc1ccccc1Cl)c1cc([N+](=O)[O-])ccc1N1CCOCC1	.	.	-15%	.	?	.
CCc1c(C)nc(SCC(=O)N2CCCCC2C)[nH]c1=O (stereo not given)	1%	-1%	6%	1%	13%	7.4µM*
O=C1C(=O)c2cccc3cccc1c23	-12%	10µM*	1%	.	14%	6.6µM*
COc1cc(SC)ccc1C(=O)Nc1cccc(C)n1	14%	88%	0%	-12%	13µM*	5%
O=C(c1ccc(Cl)c(S(=O)(=O)N2CCOCC2)c1)N1CCc2ccccc2C1	-4%	.	23%[11.6 µM]	.	1%	.
COc1ccccc1N(C)S(=O)(=O)c1ccc(C(=O)OC(C)C(=O)NCc2ccc3c(c2)OCO3)cc1 (stereo not given)	0%	?	-7%	-15%	11µM*	-14%
COc1cccc(C(O)c2nc(-c3cncnc3)cs2)c1 (stereo not given)	.	.	0%	.	.	.
O=[N+]([O-])c1ccc(-c2cnc(NO)nc2)cc1	-20%	12µM*	48%[11.6 µM]	9%	-1%	?
CCOc1ccccc1C(=O)NC(C(=O)N(C)c1c(N)n(Cc2ccccc2)c(=O)[nH]c1=O)C(C)C (stereo not given)	.	.	2%	.	?	.
COc1ccccc1N1CCN(C(=O)c2ccc3c(c2)CCN3S(=O)(=O)c2ccccc2)CC1	-5%	8.3µM*	-1%	11%	13µM*	?
COc1ccccc1CNC(=O)CCNC(=O)c1ccco1	-3%	?	-12%	.	?	22%
Cc1ncc([N+](=O)[O-])n1CC(=O)N/N=C/c1ccccc1F	0%	8%	-13%	.	19%	1%
COc1ccc(NC(C)=O)cc1NC(=O)c1ccc2ccccc2c1	-3%	16%	0%	.	-8%	-11%
COc1ccc(CCN(C)Cc2ccc(C(=O)Nc3ccccc3)cc2)cc1OC	0%	?	0%	6%	10µM*	?
COc1ccc(CS(=O)(=O)c2nc(C)cc(C)c2S(C)(=O)=O)cc1	3%	i	9%	.	-12%	39%
Cc1cccc(N2CCN(C3=NC(=O)C(Cc4ccccc4)S3)CC2)c1 (stereo not given)	-5%	-14%	1%[2.32 µM]	-16%	-9%	12µM*
O=C(N/N=C/c1cc(Br)ccc1O)C(=O)Nc1ccccc1OC(F)(F)C(F)F	-5%	?	34%	-12%	?	2.9µM*
O=C(c1ccc(S(=O)(=O)N2CCCCCC2)cc1)N1CCN(Cc2ccccc2)CC1	-6%	?	11%	.	?	?
